Test [1] deals with Tyrosine-protein kinase SYK (Homo sapiens) (UniProt P43405). Particulars: at 1 µM.
The target in test [2] is T1, Tyrosine-protein kinase Tec (Homo sapiens) (UniProt P42680).
T1 sequence (whole entry): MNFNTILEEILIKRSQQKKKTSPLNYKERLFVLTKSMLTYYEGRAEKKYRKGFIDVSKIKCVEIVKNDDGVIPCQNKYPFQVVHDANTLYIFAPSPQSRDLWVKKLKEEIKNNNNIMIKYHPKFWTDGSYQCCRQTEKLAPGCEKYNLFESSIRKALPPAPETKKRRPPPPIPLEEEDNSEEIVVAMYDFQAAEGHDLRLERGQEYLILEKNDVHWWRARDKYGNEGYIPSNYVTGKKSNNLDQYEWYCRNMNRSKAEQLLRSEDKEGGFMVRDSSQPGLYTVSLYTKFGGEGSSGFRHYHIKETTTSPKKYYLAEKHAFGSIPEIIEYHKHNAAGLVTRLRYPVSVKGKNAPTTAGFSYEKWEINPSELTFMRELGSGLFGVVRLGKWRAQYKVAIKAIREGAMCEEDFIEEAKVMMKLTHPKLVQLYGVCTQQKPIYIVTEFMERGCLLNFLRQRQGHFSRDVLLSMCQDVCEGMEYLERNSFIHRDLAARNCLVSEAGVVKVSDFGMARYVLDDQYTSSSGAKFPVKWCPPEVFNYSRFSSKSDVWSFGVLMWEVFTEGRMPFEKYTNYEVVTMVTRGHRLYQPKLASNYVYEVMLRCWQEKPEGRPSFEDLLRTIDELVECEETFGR
Conditions: at 0.1 µM.

Test [3] deals with T1, Tyrosine-protein kinase Tec (Homo sapiens). Conditions: at 1 µM.
Test [4] concerns the target Angiopoietin-1 receptor (Homo sapiens) (UniProt Q02763). Conditions: at 0.1 µM.
Test [5] shares this target. Particulars: at 1 µM.
For test [6], the target named is T2, Non-receptor tyrosine-protein kinase TNK1 (Homo sapiens) (UniProt Q13470).
T2 sequence (whole entry): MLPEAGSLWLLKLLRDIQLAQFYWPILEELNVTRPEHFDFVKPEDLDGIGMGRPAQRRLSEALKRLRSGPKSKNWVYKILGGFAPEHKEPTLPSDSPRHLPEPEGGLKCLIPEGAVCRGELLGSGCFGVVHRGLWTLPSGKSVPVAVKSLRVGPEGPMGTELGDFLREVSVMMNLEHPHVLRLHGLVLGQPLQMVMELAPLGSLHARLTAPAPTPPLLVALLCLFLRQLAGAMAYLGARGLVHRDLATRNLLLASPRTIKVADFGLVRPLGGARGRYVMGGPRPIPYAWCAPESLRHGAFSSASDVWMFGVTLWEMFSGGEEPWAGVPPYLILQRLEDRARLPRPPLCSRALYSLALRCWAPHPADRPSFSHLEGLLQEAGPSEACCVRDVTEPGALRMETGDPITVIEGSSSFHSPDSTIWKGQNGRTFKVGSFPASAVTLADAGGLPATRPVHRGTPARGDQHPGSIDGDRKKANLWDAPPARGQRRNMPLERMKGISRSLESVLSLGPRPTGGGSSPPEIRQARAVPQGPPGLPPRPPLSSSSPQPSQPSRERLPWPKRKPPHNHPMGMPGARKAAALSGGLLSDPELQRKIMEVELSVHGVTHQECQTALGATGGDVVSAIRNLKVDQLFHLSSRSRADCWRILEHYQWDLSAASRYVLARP
Particulars: at 0.1 µM.

The target of test [7] is T2, Non-receptor tyrosine-protein kinase TNK1 (Homo sapiens). Particulars: at 1 µM.
The target in test [8] is Activated CDC42 kinase 1 (Homo sapiens) (UniProt Q07912). Particulars: at 0.1 µM.
Test [9] has the same target. Particulars: at 1 µM.
In test [10] the target is High affinity nerve growth factor receptor (Homo sapiens) (UniProt P04629). Conditions: at 0.1 µM.
High affinity nerve growth factor receptor (Homo sapiens), sequence (P04629 33-796 limits assumed): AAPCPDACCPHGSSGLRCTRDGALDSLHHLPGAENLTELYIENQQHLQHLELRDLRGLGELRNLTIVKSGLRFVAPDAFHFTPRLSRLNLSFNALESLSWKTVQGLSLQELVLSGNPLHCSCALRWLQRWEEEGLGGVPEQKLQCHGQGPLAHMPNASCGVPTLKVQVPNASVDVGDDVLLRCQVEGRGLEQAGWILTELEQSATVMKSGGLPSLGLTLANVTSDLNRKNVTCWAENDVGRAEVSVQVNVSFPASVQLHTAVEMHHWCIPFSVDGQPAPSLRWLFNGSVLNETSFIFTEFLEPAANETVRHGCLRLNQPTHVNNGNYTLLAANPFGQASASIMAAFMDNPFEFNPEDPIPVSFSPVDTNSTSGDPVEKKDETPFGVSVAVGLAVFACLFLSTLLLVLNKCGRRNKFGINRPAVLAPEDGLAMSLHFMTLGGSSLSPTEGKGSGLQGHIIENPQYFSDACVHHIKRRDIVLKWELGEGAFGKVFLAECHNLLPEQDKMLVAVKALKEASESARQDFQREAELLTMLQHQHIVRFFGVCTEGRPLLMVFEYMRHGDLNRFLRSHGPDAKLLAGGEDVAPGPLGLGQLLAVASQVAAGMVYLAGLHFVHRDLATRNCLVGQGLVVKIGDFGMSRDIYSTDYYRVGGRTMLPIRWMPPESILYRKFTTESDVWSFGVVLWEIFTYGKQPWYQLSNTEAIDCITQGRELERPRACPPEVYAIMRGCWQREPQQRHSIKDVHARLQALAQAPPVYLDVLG
The target is the same in test [11]. Particulars: at 1 µM.
Test [12] addresses BDNF/NT-3 growth factors receptor (Homo sapiens) (UniProt Q16620). Particulars: at 0.1 µM.
Test [13] shares this target. Conditions: at 1 µM.
Test [14] has as its target NT-3 growth factor receptor (Homo sapiens) (UniProt Q16288). Conditions: at 0.1 µM.
Test [15] has the same target. Particulars: at 1 µM.
For test [16], the target named is T3, Tyrosine-protein kinase TXK (Homo sapiens) (UniProt P42681).
T3 sequence (whole entry): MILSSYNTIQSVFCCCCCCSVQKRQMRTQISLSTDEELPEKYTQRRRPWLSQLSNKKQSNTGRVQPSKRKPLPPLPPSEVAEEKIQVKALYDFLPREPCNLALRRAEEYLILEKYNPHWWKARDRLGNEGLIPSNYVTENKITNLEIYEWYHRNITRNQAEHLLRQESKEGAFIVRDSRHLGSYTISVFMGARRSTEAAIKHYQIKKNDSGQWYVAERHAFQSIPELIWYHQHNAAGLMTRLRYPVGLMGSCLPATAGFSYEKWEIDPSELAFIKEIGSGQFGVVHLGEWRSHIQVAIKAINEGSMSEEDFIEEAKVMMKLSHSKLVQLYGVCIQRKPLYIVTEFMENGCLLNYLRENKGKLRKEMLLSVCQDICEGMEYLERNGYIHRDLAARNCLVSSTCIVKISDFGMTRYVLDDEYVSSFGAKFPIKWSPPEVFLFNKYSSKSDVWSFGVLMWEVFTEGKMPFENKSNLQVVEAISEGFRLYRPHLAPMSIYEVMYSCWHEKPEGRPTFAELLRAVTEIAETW
Particulars: at 0.1 µM.

The target in test [17] is T3, Tyrosine-protein kinase TXK (Homo sapiens). Particulars: at 1 µM.
The target in test [18] is Non-receptor tyrosine-protein kinase TYK2 (Homo sapiens) (UniProt P29597). Conditions: at 0.1 µM.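 Further: each value is a mean of the inhibition readings.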
Non-receptor tyrosine-protein kinase TYK2 (Homo sapiens), sequence (P29597 whole entry): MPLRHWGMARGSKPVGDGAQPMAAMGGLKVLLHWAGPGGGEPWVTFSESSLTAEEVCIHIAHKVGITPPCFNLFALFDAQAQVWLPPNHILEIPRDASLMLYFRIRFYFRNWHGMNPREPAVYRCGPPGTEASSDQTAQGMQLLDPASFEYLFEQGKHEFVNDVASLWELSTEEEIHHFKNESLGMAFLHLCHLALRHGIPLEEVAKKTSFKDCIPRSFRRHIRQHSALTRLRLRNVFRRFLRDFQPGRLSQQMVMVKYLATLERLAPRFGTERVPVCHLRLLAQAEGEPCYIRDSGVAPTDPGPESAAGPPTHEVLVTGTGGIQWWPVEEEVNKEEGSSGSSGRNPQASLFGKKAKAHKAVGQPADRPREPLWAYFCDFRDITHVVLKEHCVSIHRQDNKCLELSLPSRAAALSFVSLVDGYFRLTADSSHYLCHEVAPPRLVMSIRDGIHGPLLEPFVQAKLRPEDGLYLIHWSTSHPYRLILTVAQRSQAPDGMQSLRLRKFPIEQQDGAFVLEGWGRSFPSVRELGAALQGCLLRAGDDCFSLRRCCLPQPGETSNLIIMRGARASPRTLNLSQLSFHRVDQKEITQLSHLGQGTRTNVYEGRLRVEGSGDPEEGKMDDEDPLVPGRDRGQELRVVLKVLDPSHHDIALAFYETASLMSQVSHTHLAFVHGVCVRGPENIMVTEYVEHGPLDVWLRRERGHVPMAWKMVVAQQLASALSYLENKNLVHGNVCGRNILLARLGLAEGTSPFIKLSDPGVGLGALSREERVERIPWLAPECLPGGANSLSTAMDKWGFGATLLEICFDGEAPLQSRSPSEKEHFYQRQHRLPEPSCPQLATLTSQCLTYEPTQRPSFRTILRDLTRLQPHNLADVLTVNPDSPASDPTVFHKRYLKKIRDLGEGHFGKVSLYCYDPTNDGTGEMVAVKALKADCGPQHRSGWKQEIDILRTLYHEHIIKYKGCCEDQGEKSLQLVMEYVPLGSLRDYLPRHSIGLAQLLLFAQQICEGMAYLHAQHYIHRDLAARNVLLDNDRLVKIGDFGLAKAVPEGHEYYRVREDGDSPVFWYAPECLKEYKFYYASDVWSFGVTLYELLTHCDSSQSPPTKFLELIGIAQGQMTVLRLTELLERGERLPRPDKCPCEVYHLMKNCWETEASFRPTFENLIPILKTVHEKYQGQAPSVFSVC
For test [19], the target named is T4, Dual specificity protein kinase TTK (Homo sapiens) (UniProt P33981).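 Further: reported figures are mean TTK inhibition at 1 µM.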
T4 sequence (whole entry): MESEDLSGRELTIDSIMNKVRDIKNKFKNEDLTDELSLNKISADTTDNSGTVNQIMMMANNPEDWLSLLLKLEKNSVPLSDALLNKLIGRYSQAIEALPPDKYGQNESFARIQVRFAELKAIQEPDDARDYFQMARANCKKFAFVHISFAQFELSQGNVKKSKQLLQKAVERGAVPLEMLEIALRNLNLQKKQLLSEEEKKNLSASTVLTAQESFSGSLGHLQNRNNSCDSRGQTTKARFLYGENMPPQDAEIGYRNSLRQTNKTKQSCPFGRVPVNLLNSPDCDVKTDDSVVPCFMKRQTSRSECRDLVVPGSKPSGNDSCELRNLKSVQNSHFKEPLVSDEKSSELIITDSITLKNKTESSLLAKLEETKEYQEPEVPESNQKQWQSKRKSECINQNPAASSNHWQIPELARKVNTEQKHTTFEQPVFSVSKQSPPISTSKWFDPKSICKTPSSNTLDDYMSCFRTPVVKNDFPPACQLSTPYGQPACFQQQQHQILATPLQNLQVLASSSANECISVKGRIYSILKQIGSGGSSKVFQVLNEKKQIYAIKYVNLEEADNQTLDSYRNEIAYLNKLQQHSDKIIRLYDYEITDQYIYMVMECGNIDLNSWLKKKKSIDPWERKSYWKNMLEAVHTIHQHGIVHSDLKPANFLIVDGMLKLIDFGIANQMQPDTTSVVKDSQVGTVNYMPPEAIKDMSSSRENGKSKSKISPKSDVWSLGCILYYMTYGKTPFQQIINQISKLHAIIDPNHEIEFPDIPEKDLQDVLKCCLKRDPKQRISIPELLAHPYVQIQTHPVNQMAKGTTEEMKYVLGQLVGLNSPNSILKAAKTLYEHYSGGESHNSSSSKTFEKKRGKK
Conditions: at 1 µM.

Test [20] concerns the target T5, Aurora kinase A (Homo sapiens) (UniProt O14965).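 Further: each reported value is a mean percent inhibition of Aurora-A.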
T5 sequence (whole entry): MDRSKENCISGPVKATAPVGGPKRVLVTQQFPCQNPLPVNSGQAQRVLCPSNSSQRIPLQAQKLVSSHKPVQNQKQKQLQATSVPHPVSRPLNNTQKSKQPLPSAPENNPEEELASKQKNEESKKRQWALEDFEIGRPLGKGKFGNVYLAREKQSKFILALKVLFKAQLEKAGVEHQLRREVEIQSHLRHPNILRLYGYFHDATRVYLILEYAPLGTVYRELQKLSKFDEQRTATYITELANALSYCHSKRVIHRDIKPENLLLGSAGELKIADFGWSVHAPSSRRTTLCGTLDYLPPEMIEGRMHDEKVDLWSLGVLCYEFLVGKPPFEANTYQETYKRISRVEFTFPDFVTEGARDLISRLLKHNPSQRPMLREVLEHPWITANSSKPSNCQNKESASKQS
Conditions: at 0.1 µM.

Each structure is given as a SMILES string.

NT-3 growth factor receptor (Homo sapiens), sequence (Q16288 32-839 limits assumed): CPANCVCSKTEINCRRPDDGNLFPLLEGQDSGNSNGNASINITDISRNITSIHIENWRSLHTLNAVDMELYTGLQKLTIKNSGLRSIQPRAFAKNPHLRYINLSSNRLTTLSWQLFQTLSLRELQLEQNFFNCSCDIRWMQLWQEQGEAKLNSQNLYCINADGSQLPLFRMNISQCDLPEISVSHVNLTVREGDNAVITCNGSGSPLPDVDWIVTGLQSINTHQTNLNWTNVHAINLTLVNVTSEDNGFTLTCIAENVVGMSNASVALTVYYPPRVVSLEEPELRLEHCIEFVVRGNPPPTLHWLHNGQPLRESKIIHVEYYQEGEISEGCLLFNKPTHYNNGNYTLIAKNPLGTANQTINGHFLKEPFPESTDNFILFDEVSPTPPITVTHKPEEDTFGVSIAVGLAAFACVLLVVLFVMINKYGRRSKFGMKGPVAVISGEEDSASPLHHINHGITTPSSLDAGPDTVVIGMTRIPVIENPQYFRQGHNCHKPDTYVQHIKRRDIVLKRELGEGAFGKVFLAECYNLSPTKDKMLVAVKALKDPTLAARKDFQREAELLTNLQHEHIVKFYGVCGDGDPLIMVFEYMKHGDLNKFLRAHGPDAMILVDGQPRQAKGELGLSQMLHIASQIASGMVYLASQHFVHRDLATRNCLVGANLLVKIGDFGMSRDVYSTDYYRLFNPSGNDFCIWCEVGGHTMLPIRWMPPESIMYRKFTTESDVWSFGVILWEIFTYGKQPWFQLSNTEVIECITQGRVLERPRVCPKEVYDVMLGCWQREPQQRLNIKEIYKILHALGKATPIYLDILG
BDNF/NT-3 growth factors receptor (Homo sapiens), sequence (Q16620 32-822 limits assumed): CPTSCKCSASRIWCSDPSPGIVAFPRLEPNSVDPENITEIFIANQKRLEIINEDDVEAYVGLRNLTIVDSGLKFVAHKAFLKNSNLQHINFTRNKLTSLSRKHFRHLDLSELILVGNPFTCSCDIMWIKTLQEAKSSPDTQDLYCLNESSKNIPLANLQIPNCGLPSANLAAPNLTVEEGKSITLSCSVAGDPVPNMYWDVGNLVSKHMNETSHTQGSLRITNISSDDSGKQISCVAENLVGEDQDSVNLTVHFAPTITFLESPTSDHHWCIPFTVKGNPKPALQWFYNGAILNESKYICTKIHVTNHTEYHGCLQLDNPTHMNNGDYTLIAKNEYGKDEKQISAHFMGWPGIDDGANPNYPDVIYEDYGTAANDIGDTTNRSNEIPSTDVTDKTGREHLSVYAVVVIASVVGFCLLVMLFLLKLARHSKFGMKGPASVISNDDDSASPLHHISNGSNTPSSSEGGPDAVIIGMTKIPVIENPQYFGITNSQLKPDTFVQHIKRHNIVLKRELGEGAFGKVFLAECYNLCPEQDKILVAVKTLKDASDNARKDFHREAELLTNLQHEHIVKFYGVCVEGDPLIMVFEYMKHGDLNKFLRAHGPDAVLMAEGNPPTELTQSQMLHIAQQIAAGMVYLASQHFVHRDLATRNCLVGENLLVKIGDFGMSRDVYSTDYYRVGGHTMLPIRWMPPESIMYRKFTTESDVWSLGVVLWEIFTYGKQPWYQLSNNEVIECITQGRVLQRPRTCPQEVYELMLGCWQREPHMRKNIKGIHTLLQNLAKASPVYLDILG
Angiopoietin-1 receptor (Homo sapiens), sequence (Q02763 whole entry): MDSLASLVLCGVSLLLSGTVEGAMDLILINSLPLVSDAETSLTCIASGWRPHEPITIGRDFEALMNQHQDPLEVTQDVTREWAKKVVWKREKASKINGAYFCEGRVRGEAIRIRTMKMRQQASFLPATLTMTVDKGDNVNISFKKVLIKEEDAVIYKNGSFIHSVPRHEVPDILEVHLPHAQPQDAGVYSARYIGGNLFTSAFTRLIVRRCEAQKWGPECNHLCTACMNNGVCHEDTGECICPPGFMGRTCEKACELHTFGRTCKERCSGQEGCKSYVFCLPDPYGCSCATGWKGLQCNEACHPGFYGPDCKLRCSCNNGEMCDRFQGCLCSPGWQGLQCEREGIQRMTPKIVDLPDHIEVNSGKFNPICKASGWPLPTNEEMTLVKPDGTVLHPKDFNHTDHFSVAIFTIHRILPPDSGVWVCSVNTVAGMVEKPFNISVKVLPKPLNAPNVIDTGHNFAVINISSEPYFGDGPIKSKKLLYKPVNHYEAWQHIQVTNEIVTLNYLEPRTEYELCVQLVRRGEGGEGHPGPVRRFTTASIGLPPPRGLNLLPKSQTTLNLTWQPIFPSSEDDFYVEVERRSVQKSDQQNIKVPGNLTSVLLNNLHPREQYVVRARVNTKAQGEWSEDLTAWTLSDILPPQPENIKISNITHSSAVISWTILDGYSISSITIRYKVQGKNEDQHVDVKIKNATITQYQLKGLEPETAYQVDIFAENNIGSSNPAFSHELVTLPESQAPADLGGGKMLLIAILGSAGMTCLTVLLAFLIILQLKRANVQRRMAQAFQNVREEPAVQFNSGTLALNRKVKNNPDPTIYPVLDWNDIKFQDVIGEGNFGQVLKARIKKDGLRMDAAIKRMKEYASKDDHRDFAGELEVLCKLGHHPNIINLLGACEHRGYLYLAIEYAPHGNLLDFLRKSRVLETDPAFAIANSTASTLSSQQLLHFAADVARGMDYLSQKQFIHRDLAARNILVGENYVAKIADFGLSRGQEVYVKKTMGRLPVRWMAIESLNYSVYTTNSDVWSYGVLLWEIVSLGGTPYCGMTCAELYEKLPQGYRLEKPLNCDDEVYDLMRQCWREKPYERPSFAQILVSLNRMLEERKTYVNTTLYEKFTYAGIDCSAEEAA

On to `Nc1nonc1-c1nc2cnccc2n1C1CCCCC1`, for which the inhibition was -0.01% in test [1]; -0.6% in test [2]; 1.22% in test [3]; 1.78% in [4]; 3.18% in test [5]; -1.33% in test [6]. Moreover, the inhibition in [7] was 20.8%; in [8], -1.67%; in test [9] it was -1.55%; in test [10] it was -1.55%; in [11], -1.13%; in test [12] it was -1.42%. Also, the inhibition in [13] was -0.84%; in test [14], -0.5%; in test [15], 0.67%; in test [16], -1.24%; in [17], -0.03%; in test [18] it was 4.5%. Further, the inhibition was 4.51% in test [19] and -0.63% in [20].
Take `Fc1ccc(-c2ncn(C3CCNCC3)c2-c2ccnc(Oc3ccccc3)n2)cc1`: the inhibition in [1] was 0.47%; in [2], -3.67%; in test [3], -1.69%; in test [4], -0.49%; in [5], 1.7%; in test [6], 0.27%. The inhibition in [7] is 1.01%; in test [8] it was -0.4%; in test [9], 0.06%; in test [10] it was 1.92%; in test [11], 1.69%; in test [12], 1.68%. In addition, the inhibition in test [13] was 2.74%; in [14], 1.74%; in test [15], 1.25%; in test [16], -5.33%; in test [17], -2.78%; in test [18], -1.8%. In addition, the inhibition in test [19] was 6.14%; in test [20], -3.42%.
Regarding `NS(=O)(=O)c1ccc(-c2ccc3c(NC(=O)C4CC4)n[nH]c3c2)cc1`, the inhibition was -2.49% in [1]; 4.93% in test [2]; 10.3% in test [3]; 1.08% in test [4]; 6.97% in test [5]; 2.11% in [6]. Also, the inhibition worked out at 4.7% in [7]; 1.28% in test [8]; 1.95% in test [9]; 3.82% in test [10]; 0.03% in test [11]; 0.8% in [12]. Moreover, the inhibition in test [13] was 5.39%; in test [14] it was 2.06%; in test [15] it was 9.04%; in test [16], 3.28%; in test [17] it was 4.88%; in test [18], -5.6%. Further, the inhibition was determined as 7.86% in [19] and 3.44% in test [20].

The record behind these values is ChEMBL document CHEMBL1961873, “Compounds: GSK PKIS; Assays: Nanosyn kinase panel” (2012).
